Assay outcomes: PubChem BioAssay, several laboratories
Sampled rows, rich in hits. Any-hit rate of the full collection: about 4.7%.
tim10-1 inh – growth inhibitors of tim10-1 mutant yeast, primary screen, luminescence, uHTS. inhibition, % at 20 µM. 330,000 tested, 2.2% active. S. cerevisiae tim10-1 ts strain growth, BacTiter-Glo, 24 h. AID 463190, 2010;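 active = inhibition of at least 40%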;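 note: mutant grown at 25 °C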
EBI2 antag – EBI2 receptor antagonists, beta-arrestin recruitment, primary screen, cell-based, luminescence, 7a,25-OHC stimulation, uHTS | G-protein coupled receptor 183 (Homo sapiens), P32249 | 7a,25-OHC stimulated | inhibition, % at 5 µM | 360,000 tested, 0.81% active | AID 651636, 2012; in the data active = inhibition above about 38%;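 note: enzyme fragment complementation signal reports receptor beta-arrestin coupling in cells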
Target sequence (P32249 whole entry, looked up, the tested form may be a part): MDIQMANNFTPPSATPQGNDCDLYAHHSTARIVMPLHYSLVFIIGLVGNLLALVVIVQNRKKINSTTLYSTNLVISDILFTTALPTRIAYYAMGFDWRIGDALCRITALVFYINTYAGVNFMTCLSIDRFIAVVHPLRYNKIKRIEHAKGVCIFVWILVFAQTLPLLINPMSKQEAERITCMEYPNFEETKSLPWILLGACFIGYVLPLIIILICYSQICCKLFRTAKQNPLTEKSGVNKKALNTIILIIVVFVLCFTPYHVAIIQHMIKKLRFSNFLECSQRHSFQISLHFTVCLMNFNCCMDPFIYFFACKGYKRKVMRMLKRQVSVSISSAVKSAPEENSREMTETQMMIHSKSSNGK
PfHsp90 yeast 2 – growth inhibition of PfHsp90-expressing yeast, primary screen, antimalarial PfHsp90 inhibitor project, S. cerevisiae, BacTiter-Glo luminescence, single point, set 2; BacTiter-Glo ATP, 48 h; yeast lacking PDR1 and PDR3 efflux regulators; inhibition, % at 9.4 µM; 310,000 tested, 0.32% active;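 active = every replicate shows inhibition above about 80%, whatever the replicate mean, limit read from the data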
tim23-1 inh – growth inhibitors of tim23-1 mutant yeast, primary screen, luminescence, uHTS; 330,000 tested, 1.3% active; S. cerevisiae tim23-1 growth, BacTiter-Glo luminescence, 24 h; inhibition, % at 20 µM;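 active = growth inhibition of the mutant yeast at or above 50%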;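 note: temperature-sensitive mutant grown at 25 °C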
TIM10 inh – growth inhibitors of isogenic TIM10 control yeast, primary screen, counter-screen for tim10-1 yeast inhibitor project, luminescence, uHTS | inhibition, % at 10 µM | AID 463195, 2010 | 330,000 tested, 1.4% active | S. cerevisiae TIM10 strain growth, BacTiter-Glo luminescence, 24 h;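 active = inhibition of 40% or more at the single tested concentration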;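 note: wild-type TIM10 isogenic control strain grown at permissive 25 °C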
SKKanGAS inh – S. pyogenes SKKanGAS growth inhibitors in kanamycin, primary screen, streptokinase expression inhibitor project, SKKanGAS strain, BacTiter-Glo luminescence | 300,000 tested, 1.3% active | AID 1662, 2009 | 6 h | inhibition, % at 7.5 µM;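 active = mean replicate score, as percent of positive control median, at least 50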;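 note: strain carries kanamycin resistance gene driven by streptokinase promoter and grows in 40 µg/ml kanamycin; loss of luminescence reflects streptokinase promoter inhibition or plain growth inhibition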
tim23-1 confirm – tim23-1 mutant yeast growth inhibitors, confirmation, luminescence, single concentration; shares compounds with tim23-1 inh; inhibition, % at 20 µM; AID 463218, 2010; 4,400 tested, 83% active; S. cerevisiae tim23-1 growth, BacTiter-Glo luminescence, 24 h;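 active = inhibition above about 39% in either of two replicate wells at 20 µM, limit read from the data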;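 note: temperature-sensitive tim23-1 mutant grown at 25 °C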
Of the large screens only hits and unclear results are named; the others gave an inactive call (follow-up assays come after a bar, where shown).

Cc1ccn(-c2ccc(NC(=O)c3cccs3)cc2)n1	tim23-1 inh 75 | tim23-1 confirm 69
CC1=C(C(=O)N(C(C)C)C(C)C)CC(CC(=O)NCc2cccc3ccccc23)C(=O)N1Cc1ccccc1 (stereo not drawn)	none (no result: tim10-1 inh, PfHsp90 yeast 2, tim23-1 inh, TIM10 inh, SKKanGAS inh)
COC(=O)N/N=C/c1cccs1	none
O=C(Oc1ccc(Cl)c2cccnc12)N1CCCCC1	none
Cc1cccc(NC(=O)c2cc3ccccc3o2)c1	tim23-1 inh 54 | tim23-1 confirm 41
CSc1ccccc1NC(=O)NCCCl	none
CC(C)(C)N1C(=O)c2ccc(C(=O)Nc3nccs3)cc2C1=O	tim23-1 inh 58 | tim23-1 confirm 59
CCOC(=O)c1sc(N(Cc2ccccc2)C(=O)CCl)nc1C	tim23-1 inh 62 | tim23-1 confirm 48
Cc1cccc(-c2cc3nc4c(c(N5CCOCC5)n3n2)CCCC4)c1	tim23-1 inh 58 | tim23-1 confirm 47
OCC(CO)(CO)N=Cc1cc(Br)ccc1O	tim23-1 inh 59 | tim23-1 confirm 56
O=C(Nc1scc(-c2ccccc2)c1C(=O)O)c1ccccc1F	tim23-1 inh 57.6 | tim23-1 confirm 54.3
COc1ccc(NS(=O)(=O)c2cc(C(=O)N3CCC3)ccc2C)cc1	none (no result: PfHsp90 yeast 2, SKKanGAS inh)
CC(C)S(=O)(=O)c1nsc2nc(=O)c(/C=C3\C=Nc4ccccc43)c(N)n12	none
CC(C)Cn1c(/C=C/c2ccccc2)nc2ccccc21	tim23-1 inh 56 | tim23-1 confirm 46
CCOC(=O)CSc1nc2ccccc2n2c(C)nnc12	none
CNC(=O)OCc1cocc1COC(=O)NC	none (no result: tim10-1 inh, PfHsp90 yeast 2, tim23-1 inh, TIM10 inh, SKKanGAS inh)
COc1ccc2cc3cc(C(=O)N4CCCCC4C)oc3nc2c1 (stereo not drawn)	tim23-1 inh 50 | tim23-1 confirm 59
Cc1ccc(CN2C(=O)C(=O)c3cc(C)ccc32)cc1	tim23-1 inh 78.5 (no result: SKKanGAS inh) | tim23-1 confirm 84.0
O=S(=O)(N/N=C\C=C\c1ccccc1)c1ccc(Br)cc1	tim23-1 inh 56 | tim23-1 confirm 42
Cc1cccc2c1N(CCCOc1ccccc1)C(=O)C2=O	tim23-1 inh 58.5 | tim23-1 confirm 55.8
O=C1[C@H](Oc2ccccc2)[C@@H](c2ccccc2)N1c1ccncc1	tim23-1 inh 62 (no result: SKKanGAS inh) | tim23-1 confirm inactive
COc1ccc(C(=O)NCc2nnc(SCC(=O)N3CCCC3)o2)cc1OC	none
COc1ccc(-c2cc(-c3ccc(F)cc3)nc(N3CCN(C)CC3)n2)cc1	tim23-1 inh 55 | tim23-1 confirm 58
CC(C)(C)OC(=O)C(C)(C)Sc1nnc(N)s1	none
COCc1cc(N2CCCCC2)nc(-c2ccccc2)n1	none
CCCCc1c(C)nc2ccc(C)cc2c1SCCC(=O)O	tim23-1 inh 55 | tim23-1 confirm inactive
CCCCCCS(=O)Cc1ccccc1 (stereo not drawn)	none
COCCCNC(=O)CC1C[C@H](C(=O)N(C(C)C)C(C)C)[C@@]2(C)c3[nH]c4ccccc4c3CCN2C1=O (stereo partly drawn)	none (no result: SKKanGAS inh)
O=C(Nc1ccc2nn(-c3ccccc3)nc2c1)c1cccnc1	tim23-1 inh 52 (no result: SKKanGAS inh) | tim23-1 confirm inactive
O=C(NC(=S)NCCc1ccccc1)c1cccc(Cl)c1	tim23-1 inh 52.2 | tim23-1 confirm 45.5
COCCOC(=O)/C(=C\c1cc(C(C)(C)C)c(O)c(C(C)(C)C)c1)C(C)=O	tim23-1 inh 59 | tim23-1 confirm 58
Cc1ccc(S(=O)(=O)N[C@@H](Cc2ccccc2)C(=O)CCl)cc1	tim23-1 inh 69 (no result: SKKanGAS inh) | tim23-1 confirm 48
Oc1c(Cl)cc(Cl)cc1C=Nc1ccc(Br)cc1	tim23-1 inh 74 | tim23-1 confirm 72
Cc1noc(C)c1C(=O)N1CCC(C(=O)c2ccc(F)cc2F)CC1	none
COc1ccc2c(CC(=O)N(C)CC3COc4ccccc4O3)coc2c1 (stereo not drawn)	none (no result: PfHsp90 yeast 2)
CCCn1nnc(NC(=O)c2sc3ccccc3c2Cl)n1	tim23-1 inh 53 | tim23-1 confirm 42
Cc1c(C(=O)N2CCOCC2)oc2ccc(S(=O)(=O)N3CCCC3)cc12	none
O=C(Nc1ccc2ccccc2c1)c1ccc(Br)o1	tim23-1 inh 56 | tim23-1 confirm 52
O=C(Nc1nnc(-c2cccs2)s1)c1cccc(F)c1	none (no result: SKKanGAS inh)
CC(C)(C)[C@H]1C=C(C(=O)N2CCOCC2)O[C@@H](OCc2ccc(CO)cc2)C1	tim23-1 inh 93 | tim23-1 confirm inactive
O=C(O)C(Oc1ccc2ccccc2c1)c1ccccc1 (stereo not drawn)	tim23-1 inh 97 | tim23-1 confirm inactive
Cc1csc(NC(=O)c2cnc3ccccc3n2)n1	none
CC1CCCCN1CC(=O)Nc1ccccc1Sc1ccccc1 (stereo not drawn)	none
O=C(Nc1ccc(C(=O)N2CCN(c3ccccc3F)CC2)cc1)C1=CSCCO1	tim23-1 inh 53 | tim23-1 confirm 42
CCOC(=O)c1cccnc1SCc1cc(=O)n2ccccc2n1	tim23-1 inh 71 | tim23-1 confirm 65
CS(=O)(=O)n1nc(OC(=O)c2cccs2)cc1N	none
CCOC(=O)C1CCN(C(=O)c2cc3cc4ccc(C)cc4nc3o2)CC1	tim23-1 inh 58 | tim23-1 confirm 59
O=C(NC(=S)NCc1ccco1)c1ccc(Br)cc1	tim23-1 inh 56.4 (no result: PfHsp90 yeast 2) | tim23-1 confirm 45.3
Cc1ccc(NC(=O)C2CCCN(C(=O)Nc3ccc(F)cc3)C2)cc1 (stereo not drawn)	none
CC(C)(C)c1ccc(NC(=O)Nc2ccc(OCC(=O)N3CCOCC3)cc2)cc1	none
CCC(C)Sc1cc(C)c(C#N)c2nc3ccccc3n12 (stereo not drawn)	tim23-1 inh 54 | tim23-1 confirm inactive
C=CCN(C)CC/C=C1\c2ccccc2CSc2ccccc21	none
CS(=O)(=O)Nc1cccc2[nH]ncc12	none
